These results are taken from PubChem BioAssay AID504580 (NMMLSC, 2011).

Structures are written as SMILES. The whole screen tested about 2,000 compounds, of which fewer than 10 were called active.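 The calls were made as follows: active = compounds that quench the bead-bound fluorescent RNA probe, cutting fluorescence to under half of the solvent control; inactive = the rest.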 Not all results are given here.

The assay is described as follows: fluorescent RNA aptamer quenching, single concentration, confirmation, artefact control for GRK2 RNA aptamer inhibitor project, biochemical, single point, cherry pick 1, flow cytometry (AID 504580).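 Also: counterscreen run without GRK2 so only probe quenching by compound is measured.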 The settings on record: Carboxyfluorescein RNA aptamer on beads, at 10 µM, hits give low values.
On to `CC(=O)c1ccc(OCC(O)CN2CCN(S(=O)(=O)c3cccc(Br)c3)CC2)cc1` (stereo not drawn), for which the fluorescence response (% of DMSO) is 142% (inactive).

`Cc1ccc(-c2nn(-c3ccccc3)cc2/C=C2\SC(=S)N(CCCCCC(=O)O)C2=O)o1`: the fluorescence response (% of DMSO) was 136% (inactive).

On to `CC(C)Cn1c(CN(Cc2ccccc2)Cc2ccccc2)nc2c1c(=O)n(C)c(=O)n2C`, for which the fluorescence response (% of DMSO) was 98% (inactive).

With `O=C(Oc1ccc(Br)cc1)c1cccnc1`, the fluorescence response (% of DMSO) was 96.7% (inactive).

As for `CCN1/C(=C\c2ccc3ccccc3[n+]2CC)Sc2cc(C)ccc21`, the fluorescence response (% of DMSO) is 173% (inactive).

Consider `O=C(c1cc2cc(F)ccc2[nH]1)N1CCN(c2ccc(F)cc2)CC1`, for which the fluorescence response (% of DMSO) was 97.9% (inactive).

Regarding `CCOc1ccccc1C(=O)NCc1ccco1`, the fluorescence response (% of DMSO) was 96% (inactive).

With `CCC(=C/c1sc2ccc3ccccc3c2[n+]1C)/C=C1\Sc2ccc3ccccc3c2N1C`, the fluorescence response (% of DMSO) is 10.7% (active).

Regarding `COc1cc(C(=O)OCC(=O)N(CC(C)C)C2CCS(=O)(=O)C2)ccc1OCC(C)C` (stereo not drawn), the fluorescence response (% of DMSO) is 91.4% (inactive).

As to `CN/C(=C\[N+](=O)[O-])NCCSCc1csc(CN(C)C)n1`, the fluorescence response (% of DMSO) was 99.2% (inactive).

Take `O=C(NCC12CC3CC(C1)CC(CNC(=O)N1CCCC1)(C3)C2)N1CCCC1`: the fluorescence response (% of DMSO) was 98.2% (inactive).

Regarding `Cc1nc(C(=O)NCc2ccccc2)sc1C1(C)CC(c2cccnc2)=NO1` (stereo not drawn), the fluorescence response (% of DMSO) was 97.1% (inactive).

Take `CNS(=O)(=O)c1cccc(C(=O)NCC2CCCCC2)c1`: the fluorescence response (% of DMSO) was 101% (inactive).

As to `O=C(CCS(=O)(=O)c1ccc(Br)cc1)NCCc1ccc(Cl)cc1`, the fluorescence response (% of DMSO) is 102% (inactive).

With `COC(=O)N/N=C/c1ccc(/C=N/NC(=O)OC)cc1`, the fluorescence response (% of DMSO) was 100% (inactive).

On to `Cc1cccc(NC(=O)C2CCCN(C(=O)NCc3ccccc3)C2)c1C` (stereo not drawn), for which the fluorescence response (% of DMSO) was 102% (inactive).

In the case of `COc1ccc(Nc2nc(-c3cccnc3)nc3ccccc23)cn1`, the fluorescence response (% of DMSO) was 101% (inactive).

`CCOCCCNC(=O)C(NC(=O)CNC(=O)c1ccccc1)c1ccc(OC)cc1` (stereo not drawn): the fluorescence response (% of DMSO) is 96% (inactive).

For the molecule `O=C(c1ccc(Cl)cc1)c1ccc(OCC(O)CN2CCCCC2)cc1` (stereo not drawn), the fluorescence response (% of DMSO) was 101% (inactive).

With `NC(=O)C1CCN(C(=O)c2ccc3c(=O)n(Cc4cccc(Br)c4)c(=S)[nH]c3c2)CC1`, the fluorescence response (% of DMSO) is 98.1% (inactive).

For `O=C(NC(=O)c1cc(OCC(F)(F)F)ccc1OCC(F)(F)F)Nc1ccccc1`, the fluorescence response (% of DMSO) is 103% (inactive).

As for `Cc1csc(=O)n1CC(=O)OCC(=O)N(CC(C)C)c1c(N)n(Cc2ccccc2)c(=O)[nH]c1=O`, the fluorescence response (% of DMSO) was 99.2% (inactive).

With `O=c1[nH]c(SCc2ccccc2)nnc1-c1ccccc1`, the fluorescence response (% of DMSO) was 98.2% (inactive).

On to `CCOC(=O)c1sc2nc(CSc3ccccc3)[nH]c(=O)c2c1C`, for which the fluorescence response (% of DMSO) is 106% (inactive).

Regarding `Cc1nc(Nc2ccccc2F)c2nnn(Cc3ccccc3Cl)c2n1`, the fluorescence response (% of DMSO) is 99.8% (inactive).

On to `O=C(NCc1ccccc1)c1cccc(NC(=O)C2CCCCC2)c1`, for which the fluorescence response (% of DMSO) is 98% (inactive).

As to `CCCCn1nc(C(=O)OCC(=O)Nc2sccc2C(N)=O)c2ccccc2c1=O`, the fluorescence response (% of DMSO) was 99.8% (inactive).

`O=C(Nc1nnc(-c2ccccc2)o1)c1cccc(S(=O)(=O)N2CCOCC2)c1`: the fluorescence response (% of DMSO) is 101% (inactive).

Take `COc1ccc(Cl)cc1NC(=O)CCS(=O)(=O)c1cc2c(cc1C)NC(=O)CO2`: the fluorescence response (% of DMSO) was 99.6% (inactive).

On to `CN(Cc1ccccc1)C(=O)c1cccc(C(=O)N(C)Cc2ccccc2)c1`, for which the fluorescence response (% of DMSO) is 101% (inactive).

Turning to `COc1ccc(N2CCN(C(CNS(=O)(=O)c3ccc(C)cc3)c3ccccc3)CC2)cc1` (stereo not drawn), the fluorescence response (% of DMSO) is 98.2% (inactive).

`COCCn1c(C)cc(C(=O)CN2c3cccc4cccc(c34)S2(=O)=O)c1C`: the fluorescence response (% of DMSO) was 98% (inactive).

Consider `C/C(=N\OCC(=O)O)c1ccc(Cl)cc1`, for which the fluorescence response (% of DMSO) was 101% (inactive).

Regarding `CCN1C(=O)[C@H]2[C@@H](c3ccc(-c4ccc(OC)cc4)cc3)N[C@@](Cc3ccccc3)(C(=O)OC)[C@H]2C1=O`, the fluorescence response (% of DMSO) was 96.4% (inactive).

As to `Cc1cc(/C=C2\SC(=O)N(C)C2=O)c(C)n1-c1cccc(C(=O)O)c1`, the fluorescence response (% of DMSO) is 96.6% (inactive).

As to `O=C(COc1ccccc1)NCCc1nc2ccccc2[nH]1`, the fluorescence response (% of DMSO) was 99.7% (inactive).

Turning to `CCN1/C(=C/c2ccc3ccc(C)cc3[n+]2CC)Sc2ccccc21`, the fluorescence response (% of DMSO) is 142% (inactive).

In the case of `COc1cc(C(=O)NCc2ccc3c(c2)cc(C)n3C)cc(OC)c1OC`, the fluorescence response (% of DMSO) was 96.5% (inactive).

For `CSc1ccc(/C=C2\NC(=O)NC2=O)cc1`, the fluorescence response (% of DMSO) was 95.8% (inactive).

Take `O=C(Nc1ccc(-c2nnc(-c3ccccc3)o2)cc1)c1ccc(Br)o1`: the fluorescence response (% of DMSO) was 98.8% (inactive).

For `COC(=O)c1ccc(C)c(NC(=O)C2CC(=O)N(C3CCCC(C)C3C)C2)c1` (stereo not drawn), the fluorescence response (% of DMSO) was 94.9% (inactive).

In the case of `O=C1C2N=NN(CC(=O)N3N=C(c4cccc5ccccc45)CC3c3ccccc3)C2C(=O)N1c1ccccc1` (stereo not drawn), the fluorescence response (% of DMSO) was 91.2% (inactive).

As for `COc1ccc(-n2nc(C(=O)NCC(=O)N3CCCCCC3)c3ccccc3c2=O)cc1Cl`, the fluorescence response (% of DMSO) was 105% (inactive).

In the case of `O=C(NCc1ccccc1Cl)c1ccc2c(=O)n(CC3CCCO3)c(=S)[nH]c2c1` (stereo not drawn), the fluorescence response (% of DMSO) was 95.6% (inactive).

Consider `O=C(O)c1ccc2c(c1)C(=O)N(c1ccc(/C=C/C(=O)c3ccccc3)cc1)C2=O`, for which the fluorescence response (% of DMSO) was 99.8% (inactive).

With `Cn1c(=O)c2c(nc(N3CCOCC3)n2CCNC2=NCCC2)n(C)c1=O`, the fluorescence response (% of DMSO) was 99.8% (inactive).

As to `O=C(c1cnn(-c2ccc(Cl)cc2)c1)c1ccccc1O`, the fluorescence response (% of DMSO) is 101% (inactive).

With `OC(CN=c1sc2ccccc2n1CC(O)COc1ccccc1)COc1ccccc1` (stereo not drawn), the fluorescence response (% of DMSO) was 95.8% (inactive).

In the case of `C=C(C)C(=O)Nc1cccc(C2=NOC3(C2)C[C@H](C(N)=O)N(C(=O)C(c2ccccc2)c2ccccc2)C3)c1` (stereo partly drawn), the fluorescence response (% of DMSO) is 102% (inactive).

On to `CSc1nc2ccccc2c(=O)n1Cc1ccc(F)cc1`, for which the fluorescence response (% of DMSO) is 100% (inactive).

For `CC(C)CN(C(=O)c1cccc(S(=O)(=O)N2CCCCC2)c1)C1CCS(=O)(=O)C1` (stereo not drawn), the fluorescence response (% of DMSO) is 102% (inactive).

For the molecule `CC(=O)N1CC[n+]2c(-c3ccc([N+](=O)[O-])cc3)csc21`, the fluorescence response (% of DMSO) is 103% (inactive).

With `COc1ccc(NC(=O)CN(C)C(=O)c2cc(-c3ccc(C)o3)nc3ccccc23)cc1`, the fluorescence response (% of DMSO) was 100% (inactive).

Turning to `CCOC(=O)C(C)n1cnc2scc(-c3ccc(C)c(C)c3)c2c1=O` (stereo not drawn), the fluorescence response (% of DMSO) was 95.4% (inactive).

In the case of `COc1cccc(CN(C)CC(=O)Nc2sc3c(c2C#N)CCC3)c1`, the fluorescence response (% of DMSO) is 99.9% (inactive).

Regarding `O=S(=O)(Nc1ccc(-c2ccc(N3CCOCC3)nn2)cc1)c1cc(Cl)ccc1Cl`, the fluorescence response (% of DMSO) was 108% (inactive).

In the case of `Cn1c(=O)[nH]c(=O)c2c1nc(N1CCN(C(c3ccccc3)c3ccccc3)CC1)n2CCO`, the fluorescence response (% of DMSO) is 98.3% (inactive).

Regarding `Cc1cc(C(=O)NC2CCN(Cc3ccccc3)CC2)n[nH]1`, the fluorescence response (% of DMSO) is 96.6% (inactive).

With `Cc1ccccc1CN1CCN(CC(=O)NCc2ccccn2)C1=O`, the fluorescence response (% of DMSO) was 101% (inactive).

Turning to `COc1ccc(Nc2cc(Sc3ccc(OC)cc3)ncn2)cc1`, the fluorescence response (% of DMSO) is 101% (inactive).

Turning to `CN(CC(=O)Nc1ccc(N2CCOCC2)cc1)CC(=O)Nc1ccccc1[N+](=O)[O-]`, the fluorescence response (% of DMSO) was 101% (inactive).

Take `O=C(COC(=O)c1ccc(F)cc1F)Nc1ncccn1`: the fluorescence response (% of DMSO) is 95.8% (inactive).

On to `Cc1ccc(S(=O)(=O)CCC(=O)Nc2nnc(CC(C)C)s2)cc1`, for which the fluorescence response (% of DMSO) was 99.8% (inactive).

For the molecule `O=C(CCNC(=O)c1ccccc1)NN=Cc1ccc(Br)o1`, the fluorescence response (% of DMSO) is 96.6% (inactive).

For `CCCc1nc2ccccc2c(=O)n1NC(=O)c1c(O)c2ccccc2[nH]c1=O`, the fluorescence response (% of DMSO) is 101% (inactive).

With `CC(NC(=O)C1CCCN(S(=O)(=O)c2ccc(-n3cnnn3)cc2)C1)c1ccc(F)cc1` (stereo not drawn), the fluorescence response (% of DMSO) was 105% (inactive).

Take `C/C(=N\Nc1nc2ccccc2[nH]1)c1cccs1`: the fluorescence response (% of DMSO) is 92.8% (inactive).

For `COc1ccccc1NC(=O)CSc1nc2sc3c(c2c(=O)n1-c1ccccc1)CCN(C)C3`, the fluorescence response (% of DMSO) is 94.8% (inactive).

For the molecule `CCOC(=O)C1CCCN(Cc2nc(N)nc(Nc3ccc(C)cc3)n2)C1` (stereo not drawn), the fluorescence response (% of DMSO) is 80% (inactive).

In the case of `Cc1ccccc1-c1nnn(CC(=O)c2ccc(S(=O)(=O)N3CCCC3)cc2)n1`, the fluorescence response (% of DMSO) is 96.4% (inactive).

As to `Cc1cc2cc(CNC(=O)c3cccs3)ccc2[nH]1`, the fluorescence response (% of DMSO) is 86.2% (inactive).

As to `Cc1ccc(N2C(=O)C3N=NN(CC(=O)N4N=C(c5cccc6ccccc56)CC4c4ccccc4)C3C2=O)cc1` (stereo not drawn), the fluorescence response (% of DMSO) is 101% (inactive).

In the case of `Nc1ccc2nc3c(=O)[nH]c(=S)[nH]c3nc2c1`, the fluorescence response (% of DMSO) was 83.9% (inactive).

Regarding `COCCCNC(=O)CNC(=O)c1nn(-c2ccc(OC)cc2)c(=O)c2ccccc12`, the fluorescence response (% of DMSO) is 96.3% (inactive).

`COc1ccc(C(=O)NCCNc2ccc([N+](=O)[O-])cn2)cc1`: the fluorescence response (% of DMSO) is 99.4% (inactive).

As to `Cc1nn(Cc2ccc(F)cc2)c(C)c1NC(=O)c1noc2c1CCc1ccccc1-2`, the fluorescence response (% of DMSO) is 97% (inactive).

Consider `Cc1ccc(C(CNC(=O)Nc2cccc(C)c2)N2CCN(C)CC2)cc1` (stereo not drawn), for which the fluorescence response (% of DMSO) was 98% (inactive).

On to `O=C(NNc1ncnc2c1cnn2-c1ccccc1)c1ccco1`, for which the fluorescence response (% of DMSO) was 97.9% (inactive).
